The full ranking holds about 18,000 sequences; the median of “log2 normalized intensity” is about 0.39, and the highest 2% start at about 6.6. This is one part of a sample in which the highest values are shown more often than they occur.

Among the data in publication PMC10726135, “HNF4α isoforms regulate the circadian balance between carbohydrate and lipid metabolism in the liver” are binding signal values, retold here.

The test deals with T1, HNF4alpha2 (COS-7 nuclear extract) (Homo sapiens, UniProt P41235 1-474).
T1 sequence: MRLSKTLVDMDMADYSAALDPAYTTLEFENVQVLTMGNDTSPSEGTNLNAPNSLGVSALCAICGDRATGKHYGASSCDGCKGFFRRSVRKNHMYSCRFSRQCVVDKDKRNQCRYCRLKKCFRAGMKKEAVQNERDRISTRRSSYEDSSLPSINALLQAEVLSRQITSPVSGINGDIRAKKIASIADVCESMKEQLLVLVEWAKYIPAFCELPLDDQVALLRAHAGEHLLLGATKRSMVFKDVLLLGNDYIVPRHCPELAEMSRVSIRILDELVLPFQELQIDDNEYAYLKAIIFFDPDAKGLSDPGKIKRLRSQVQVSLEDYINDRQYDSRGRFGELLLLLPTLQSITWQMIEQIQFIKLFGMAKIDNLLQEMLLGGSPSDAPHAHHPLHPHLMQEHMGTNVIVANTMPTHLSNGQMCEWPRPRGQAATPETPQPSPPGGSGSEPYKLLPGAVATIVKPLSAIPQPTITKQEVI
As to the kind of experiment: protein-binding microarray; COS-7 nuclear extract on double-stranded Agilent 4x180k PBM; binding buffer, salt, pH and temperature not given in the material; high values mean tight binding. Conditions: chain copies: 2; label: 3' end of strand 1 on the slide; dsDNA, one strand shown. The method in brief:
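Nuclear extracts came from COS-7 cells transiently transfected by CaPO4 with a human HNF4α isoform expression vector. They were applied to a custom Agilent SurePrint G3 4x180k array of ~60-nt oligonucleotides, made double-stranded, with ~44,000 test sequences spotted in quadruplicate. Bound HNF4α was imaged at 2-µm resolution on an Agilent G2565CA scanner. Binding signal was taken as background-corrected, normalized gProcessedSignal from Agilent software.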
For the sequence “ACACAGGACTTGATCCAGGGCAAAGGTCATGCCTAGGGAGATTAGAGTATCGGTCGA”, the binding signal is 7.38 log2 normalized intensity.

In the case of “AGTCCTGACCTTGGACTCTGCCCTTGGCCTGCCTAGGGAGATTAGAGTATCGGTCGA”, the binding signal is 5.81 log2 normalized intensity.

On to “GAACTCTGACCTTTGCCCCCAGCCTCTCACGCCTAGGGAGATTAGAGTATCGGTCGA”, for which the binding signal was found to be 8.72 log2 normalized intensity.

As for “TCTGATCCCAATTTATCTTTCCAGATTGTTGCCTAGGGAGATTAGAGTATCGGTCGA”, the binding signal was determined as 0.501 log2 normalized intensity.

For the sequence “GTAACCTCAAAGGAGGTCAGAACTGTGGACGCCTAGGGAGATTAGAGTATCGGTCGA”, the binding signal was found to be 1.22 log2 normalized intensity.

“GGCCTGATAGATTTTGCATTGCTCACATAGGCCTAGGGAGATTAGAGTATCGGTCGA”: the binding signal came to -0.988 log2 normalized intensity.

Regarding “GGAGTGACCCTGGGAGCAAAGGTCAAGAGTGCCTAGGGAGATTAGAGTATCGGTCGA”, the binding signal worked out at 6.55 log2 normalized intensity.

“GGCATTCTGACCTTTGTCTCCAGGCAAACTGCCTAGGGAGATTAGAGTATCGGTCGA”: the binding signal turned out to be 4.88 log2 normalized intensity.

For the sequence “TTGCCCACCAATGATCAAAGGTTAGTCTTAGCCTAGGGAGATTAGAGTATCGGTCGA”, the binding signal turned out to be 3.63 log2 normalized intensity.

Regarding “TTGGAGAATGCCTTTTGTGTAGGAGTACACGCCTAGGGAGATTAGAGTATCGGTCGA”, the binding signal is 1.7 log2 normalized intensity.

For “AGCCTCTATGTCAGGCCATTTCACCTTTGCGCCTAGGGAGATTAGAGTATCGGTCGA”, the binding signal is 3.72 log2 normalized intensity.

In the case of “GGTGAGGGTGAGGGTGAGGGTTAGGGGTTAGCCTAGGGAGATTAGAGTATCGGTCGA”, the binding signal is -0.0851 log2 normalized intensity.

Take “GGCTAGGGCAAAGATCAAACATACAGTAAAGCCTAGGGAGATTAGAGTATCGGTCGA”: the binding signal was 1.77 log2 normalized intensity.

For “GAGAGTTTTCCTTGGCTGTGCTGCCCTTTGGCCTAGGGAGATTAGAGTATCGGTCGA”, the binding signal was determined as 3.6 log2 normalized intensity.

Regarding “GGGGCAGGTAAGTACCAATATTTGTTAAGTGCCTAGGGAGATTAGAGTATCGGTCGA”, the binding signal came to 1.08 log2 normalized intensity.

“CCCTCCCCTCCCCCCACTCAAAATAGGAGTGCCTAGGGAGATTAGAGTATCGGTCGA”: the binding signal worked out at 4.52 log2 normalized intensity.

Regarding “TTAAAGGGCAGAAGAAGGGATTTAGATTAGGCCTAGGGAGATTAGAGTATCGGTCGA”, the binding signal is -0.58 log2 normalized intensity.

Take “GAGCAGGGTATCAGTTGAACAGAATAGAGGGCCTAGGGAGATTAGAGTATCGGTCGA”: the binding signal is -0.996 log2 normalized intensity.

Consider “TCCAAAAGGGCAGCAGTAACCCCCCAGGAGGCCTAGGGAGATTAGAGTATCGGTCGA”, for which the binding signal worked out at 3.7 log2 normalized intensity.

On to “TTCCTGAAGATCGCAGACTTTGGACTCTGCGCCTAGGGAGATTAGAGTATCGGTCGA”, for which the binding signal amounted to 7.83 log2 normalized intensity.

For the sequence “CTTTAGCACCTTCATCCAAAGATGACCTTTGCCTAGGGAGATTAGAGTATCGGTCGA”, the binding signal amounted to 7.62 log2 normalized intensity.

With “TACCAAGGCTCAGAGGTCAAGTCACTGCTCGCCTAGGGAGATTAGAGTATCGGTCGA”, the binding signal was 2.57 log2 normalized intensity.

With “ATTGTGATTCCTGTGATACCTTCTTTGCCTGCCTAGGGAGATTAGAGTATCGGTCGA”, the binding signal stood at 1.13 log2 normalized intensity.

“GATTTCATCTAAGGACAAACTTTGTCACTGGCCTAGGGAGATTAGAGTATCGGTCGA”: the binding signal was 1.15 log2 normalized intensity.

Consider “AAAACATATTTGCATAATGGAGCAAAGGTCGCCTAGGGAGATTAGAGTATCGGTCGA”, for which the binding signal amounted to 5.4 log2 normalized intensity.

With “AGTTGGAAAATATTTCTCTGAACTTTGACCGCCTAGGGAGATTAGAGTATCGGTCGA”, the binding signal came out at 8.41 log2 normalized intensity.

“GAGTCTGTTGTCTAACATTTTTGACCTTCAGCCTAGGGAGATTAGAGTATCGGTCGA”: the binding signal was found to be 4.09 log2 normalized intensity.

As to “CCTTTCATGTACTGTTCAGTTCCTATTTCAGCCTAGGGAGATTAGAGTATCGGTCGA”, the binding signal amounted to 1.72 log2 normalized intensity.

For the sequence “CAAGAGTGACCTTTGCTCCAGTTCCCAATAGCCTAGGGAGATTAGAGTATCGGTCGA”, the binding signal came out at 6 log2 normalized intensity.

Turning to “CTGTTGGTGACTGACCCTGATCCCTCCCTGGCCTAGGGAGATTAGAGTATCGGTCGA”, the binding signal came to 3.18 log2 normalized intensity.

As to “GTTGAGGAGTTTGTACTTTATCCTACAAGGGCCTAGGGAGATTAGAGTATCGGTCGA”, the binding signal is 2.25 log2 normalized intensity.

Take “AATACGACCTTTGGACAGGGTGACGTCATTGCCTAGGGAGATTAGAGTATCGGTCGA”: the binding signal was found to be 6.27 log2 normalized intensity.

For the sequence “ACACACACATTGCAGTATGCCCCCCCACCCGCCTAGGGAGATTAGAGTATCGGTCGA”, the binding signal stood at 6.13 log2 normalized intensity.

Regarding “TGGTGGCACAGGGAATGGCTCGTATGAATGGCCTAGGGAGATTAGAGTATCGGTCGA”, the binding signal worked out at 0.46 log2 normalized intensity.

On to “TGGACTTTGAACCTCTCTTCTTTTTCGTCTGCCTAGGGAGATTAGAGTATCGGTCGA”, for which the binding signal was determined as 6.71 log2 normalized intensity.

In the case of “GGAATGACCTTTGATATTTGTGCCTAGTGGGCCTAGGGAGATTAGAGTATCGGTCGA”, the binding signal worked out at 4.8 log2 normalized intensity.

Take “ATCCTTATCTTGTAGAAAAGTGCATGGATTGCCTAGGGAGATTAGAGTATCGGTCGA”: the binding signal amounted to 0.836 log2 normalized intensity.

“ATTTGACCCTTGGCCAGGTGCAGTGGCTCAGCCTAGGGAGATTAGAGTATCGGTCGA”: the binding signal was found to be 2.99 log2 normalized intensity.

“ACCTGGAACTGAAAGAGACCTTTGACATCAGCCTAGGGAGATTAGAGTATCGGTCGA”: the binding signal worked out at 4.5 log2 normalized intensity.

In the case of “TCATGGCTCACTGCACCTTGACCTCCTGGGGCCTAGGGAGATTAGAGTATCGGTCGA”, the binding signal was 4.99 log2 normalized intensity.

Consider “ATGTGGTCCTAAGACTAACCTTTGACCATCGCCTAGGGAGATTAGAGTATCGGTCGA”, for which the binding signal was 7.45 log2 normalized intensity.

“GCAAACCTACCTGAACTTTGCCCCAGAGGAGCCTAGGGAGATTAGAGTATCGGTCGA”: the binding signal stood at 5.9 log2 normalized intensity.

Take “AGAGAGTTCTATGGGATGACCTTTGAGCAAGCCTAGGGAGATTAGAGTATCGGTCGA”: the binding signal turned out to be 6.93 log2 normalized intensity.

Turning to “CATGCTCTTGGAATGTTGAACCTTTCTTTGGCCTAGGGAGATTAGAGTATCGGTCGA”, the binding signal was 2.64 log2 normalized intensity.

“ATGCTGGTCTCCTTGCCCCACCCCCCACCCGCCTAGGGAGATTAGAGTATCGGTCGA”: the binding signal was found to be 7.6 log2 normalized intensity.

In the case of “TTGAGTTTGCTCTGCTACTAACTGCATGACGCCTAGGGAGATTAGAGTATCGGTCGA”, the binding signal was -0.452 log2 normalized intensity.
